Compounds with a hit are over-represented: about 2.4% of the library has one in this group of screens.
D2 antag = HTS Assay for Allosteric Antagonists of the Human D2 Dopamine Receptor: Primary Screen for Antagonists; 340,000 tested, 2% active; HEK293 TREx D2 cells, calcium flux, dopamine EC80; D(2) dopamine receptor (Homo sapiens), P14416; inhibition, % at 10 µM; in the data active = inhibition above about 30%; inactive = below that, where a call was filed
Target sequence (P14416 whole entry, looked up): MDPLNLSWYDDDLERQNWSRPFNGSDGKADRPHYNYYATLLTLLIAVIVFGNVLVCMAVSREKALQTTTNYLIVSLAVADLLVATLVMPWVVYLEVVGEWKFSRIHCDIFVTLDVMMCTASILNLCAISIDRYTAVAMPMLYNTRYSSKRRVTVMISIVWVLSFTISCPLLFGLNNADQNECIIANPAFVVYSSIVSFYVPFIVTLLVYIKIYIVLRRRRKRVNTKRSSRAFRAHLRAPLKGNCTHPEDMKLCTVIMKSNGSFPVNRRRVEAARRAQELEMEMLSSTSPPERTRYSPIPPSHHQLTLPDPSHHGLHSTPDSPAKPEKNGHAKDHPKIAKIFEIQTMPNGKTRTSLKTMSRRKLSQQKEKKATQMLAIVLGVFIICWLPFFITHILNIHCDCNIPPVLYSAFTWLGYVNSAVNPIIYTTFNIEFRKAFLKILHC
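Overnight-induced (tetracycline, 30 C) HEK293 T-REx cells carrying force-coupled D2 receive a no-wash calcium dye, then compound, then EC80 dopamine at 180 s; signals are read kinetically throughout.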
D2 PAM-1 = HTS Assay for Positive Allosteric Modulators of the Human D2 Dopamine Receptor: Primary Screen for Potentiators. 340,000 tested, 0.34% active. HEK293 T-REx D2, calcium flux, EC20 dopamine potentiation. potentiation, % at 10 µM. AID 485347, 2010. D(2) dopamine receptor (Homo sapiens), P14416;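 active = potentiation over 3 SD above the plate norm, cut at about 30% in these data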
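Tetracycline-induced Hek293 Trex D2 cells, force-coupled to calcium, loaded with no-wash calcium dye. Compound added with 180 s kinetic read for agonism, then EC20 dopamine and a further 180 s read for potentiation.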
D2 ag-1 = Beta-Arrestin HTS for Positive Allosteric Modulators of the Human D2 Dopamine Receptor: Agonists | activation, % (test concentration not listed) | DiscoveRx PathHunter D2 beta-arrestin, luminescence, 90 min; 100% = 57 uM dopamine signal | 360,000 tested, 0.084% active; in the data active = activation above about 40%
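Agonist mode: compounds alone added to overnight-plated D2 PathHunter cells for 90 min at 37 C, with 57 uM final dopamine (EC100) defining full response. Beta-arrestin recruitment detected by chemiluminescent reagent, read after 1 h at ambient temperature.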
D2 PAM-2 = Beta-Arrestin HTS for Positive Allosteric Modulators of the Human D2 Dopamine Receptor: Potentiators; 360,000 tested, 0.23% active; D(2) dopamine receptor (Homo sapiens), P14416; DiscoveRx D2 beta-arrestin cells, luminescence, 90 min; 100% = 57 uM dopamine signal; potentiation, % (test concentration not listed); in the data active = potentiation above about 50%
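PathHunter D2 cells, attached overnight at 37 deg C, received compound in DMSO plus dopamine at EC20 (50 nM final) for 90 min at 37 deg C. Beta-arrestin recruitment was read as luminescence after 1 h with detection reagent at ambient temperature.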
D2 ag-2 = HTS Assay for Allosteric Agonists of the Human D2 Dopamine Receptor: Primary Screen for Agonists; HEK293 T-REx D2 cells, calcium flux agonist mode; 340,000 tested, 0.53% active; activation, % at 2 µM;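 active = activation over 3 SD above normal in the single-dose calcium agonist read, cut at about 30% in these data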
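Tetracycline-induced HEK293 Trex cells with D2 receptor force-coupled to calcium signaling, plated overnight at 30 C and loaded with no-wash calcium dye. Calcium flux read kinetically for 180 s after compound addition; responses flag agonists.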
Of the large screens only hits and unclear results are named; the others gave an inactive call.

CCOc1ccccc1N(C)C(=O)c1cc(S(=O)(=O)NCc2ccc(C)cc2)ccc1F	none (no result: D2 antag, D2 ag-1, D2 PAM-2)
COc1cc(C2=Nc3ccc(Br)cc3C(c3ccccc3)N2CC(=O)NN)cc(OC)c1OC (configuration not stated)	D2 antag 86.1
O=c1nc(Nc2cccc(Cl)c2)oc2cc(Cl)oc(=O)c12	D2 antag 32
COc1ccc(S(=O)(=O)NNc2nc(C)cc(C)n2)cc1Br	D2 antag 52
COc1ccccc1/C=C1\SC(=S)N(CCC(=O)Nc2nnc(C)s2)C1=O	D2 antag 31
CCc1ccccc1NC(=O)C1COc2ccccc2C1 (configuration not stated)	none (no result: D2 antag, D2 ag-1, D2 PAM-2)
COC(=O)c1ccccc1-n1c(CCC(=O)O)ccc1-c1ccc(F)cc1	D2 PAM-2 56
CSc1ccccc1NC(=O)c1ccc(CN2CCOCC2)cc1	none
CCOc1cc(N2CCOCC2)c(OCC)cc1NC(=O)CSc1ncccn1	none
c1ccc(-c2noc(CN3CCc4sccc4C3)n2)cc1	D2 antag 35.3
CCOc1ccc(NC(=O)CN(C)C(=O)CC2CCCCC2)cc1OCC	none
CC(=O)NC1CC2CCC(C1)N2Cc1ccc(C)cc1 (configuration not stated)	D2 antag 51
O=C(N/N=C/c1cc(Cl)ccc1O)c1ccc(Br)cc1	D2 antag 34
CCC(CC)c1nn2c(=O)cc(COc3ccc(NC(=O)c4ccc(Cl)cc4)cc3)nc2s1	none (no result: D2 antag, D2 ag-1, D2 PAM-2)
O=C(C[n+]1cccc(CNC(=O)c2ccc(OC(F)F)cc2)c1)Nc1cccc(C(F)(F)F)c1	D2 antag 45
OC1(c2ccc(Cl)cc2)CCN(Cc2cn[nH]c2-c2ccccc2)CC1	D2 antag 84
CCc1cccc(NC(=O)C2CCN(S(=O)(=O)c3ccc4c(c3)CC(C)N4C(C)=O)CC2)c1 (configuration not stated)	D2 antag 70
CO/N=C/NC(=O)NOCc1ccc(Cl)cc1Cl	none
CC(=O)Nc1ccc(N(C(=O)Cn2nnc3ccccc32)C(C(=O)NCc2ccccc2)c2ccc(C)cc2)cc1 (configuration not stated)	none (no result: D2 antag, D2 ag-1, D2 PAM-2, D2 ag-2)
O=C(Nc1ccc(Cl)c(Cl)c1)N(Cc1c[nH]c2ccccc12)C1CCCCC1	none (no result: D2 antag, D2 ag-1, D2 PAM-2)
CN1C(=O)/C(=C/c2ccccc2OCc2ccccc2)NC1=S	none
O=C(CN1CCN(c2ccccc2)CC1)N1CCc2[nH]c3ccccc3c2C1	D2 ag-2 36
Cc1cc(C)cc(N(C(=O)c2sc(C)nc2C)C(C(=O)NCc2ccco2)c2ccccc2)c1 (configuration not stated)	none
CCOc1nc(NCCC2=CCCCC2)nc(N2CCOCC2)n1	none
Cc1cc(NC(=O)CCC(=O)N(Cc2ccco2)C2(C(=O)NC3CCCCC3)CCCCC2)no1	none
Clc1ccc(CNC2CCN(Cc3ccccc3)CC2)cc1	none
OCCC1CN(Cc2ccc(F)cc2)CCN1CCCc1ccccc1 (configuration not stated)	none
COC(=O)c1sc2cccc(F)c2c1S(=O)(=O)N1CCN(c2ccc(F)cc2)CC1	none (no result: D2 antag, D2 ag-1, D2 PAM-2)
CN1C(=O)/C(=C/c2ccc(OC(=O)c3ccco3)cc2)SC1=S	none
CCCC(CCC)c1nc2ccncc2[nH]1	D2 PAM-1 36
COc1ccc2ccccc2c1/C=N/Nc1cccc(C(=O)O)c1	none
O=C(CN1C(=O)c2ccccc2C1=O)NCCc1c[nH]c2ccccc12	none
COc1cccc(-c2csc(N3CCN(C(=S)Nc4cccc(C)c4)CC3)n2)c1	D2 antag 85.8
CCOC(=O)CNC(=O)c1cc(OC)cc(OC)c1	D2 antag 39 (no result: D2 PAM-1)
Oc1ccc(Nc2ccc3ccccc3c2)cc1	D2 PAM-2 66.3 (no result: D2 antag, D2 PAM-1, D2 ag-2)
COc1ccc2oc(-c3ccc(C)c(NC(=O)c4ccc(N5CCCCC5)c([N+](=O)[O-])c4)c3)nc2c1	none (no result: D2 antag, D2 ag-1, D2 PAM-2, D2 ag-2)
COCCn1c(CNC(=O)c2ccccc2C)nc2cccnc21	none (no result: D2 antag, D2 ag-1, D2 PAM-2)
COc1ccc(Cl)cc1NC(=O)CSc1nc(-c2ccco2)cc(C(F)(F)F)n1	none (no result: D2 antag, D2 ag-1, D2 PAM-2, D2 ag-2)
CN(C(=O)c1ccncc1)c1nnc(-c2ccccn2)s1	D2 antag 34.7
CC1CC(C)(C)NC(=S)N1CCCC(=O)NCc1ccccc1 (configuration not stated)	D2 antag 37
CC1CCN(C(=O)CSc2nc3ccccc3[nH]2)CC1	none

Screening data from PubChem.
